# Experimental data published in article PMC7862700, “An all-to-all approach to the identification of sequence-specific readers for epigenetic DNA modifications on cytosine”.
# What was measured:
# Assay in all cases: DAPPL (digital affinity profiling via proximity ligation, sequencing); 10 mM Tris-HCl pH 7.5, 50 mM NaCl, 1 mM DTT, 4% glycerol, room temperature, 30 min; GST-TFs on glutathione beads, 16-mer random dsDNA library, 0.1% formaldehyde crosslink after washing; high values mean tight binding
# [1] = target: T1, FEV (Homo sapiens, UniProt Q99581 1-238); details: protein: recombinant; tags: N-terminal GST; dsDNA, one strand shown
# T1 sequence: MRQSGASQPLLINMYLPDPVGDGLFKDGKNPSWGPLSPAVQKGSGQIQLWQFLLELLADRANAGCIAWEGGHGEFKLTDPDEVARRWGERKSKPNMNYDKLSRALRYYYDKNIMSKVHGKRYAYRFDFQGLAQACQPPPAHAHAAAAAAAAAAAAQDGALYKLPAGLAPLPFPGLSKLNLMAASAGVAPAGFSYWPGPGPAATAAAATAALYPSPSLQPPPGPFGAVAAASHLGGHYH
# In short: (§1)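 Pools were built from human transcription factors expressed in yeast as GST fusions, captured on glutathione beads and DNA-barcoded, along with a tag-only sample. Incubation with 200 nmole of a 16-mer random double-stranded DNA library lasted 30 min at room temperature in Tris/NaCl/DTT/glycerol buffer, and was followed by washing, 0.1% formaldehyde crosslinking, proximity ligation, PCR amplification and Illumina NextSeq500 sequencing. Binding signal is the quotient of each hexamer's read frequency for a factor and its frequency for the tag-only sample.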
# [2] = target: ETV5 (Homo sapiens, UniProt P41161 1-510); details: protein: recombinant; tags: N-terminal GST; dsDNA, one strand shown
# Chain of ETV5 (P41161 whole entry): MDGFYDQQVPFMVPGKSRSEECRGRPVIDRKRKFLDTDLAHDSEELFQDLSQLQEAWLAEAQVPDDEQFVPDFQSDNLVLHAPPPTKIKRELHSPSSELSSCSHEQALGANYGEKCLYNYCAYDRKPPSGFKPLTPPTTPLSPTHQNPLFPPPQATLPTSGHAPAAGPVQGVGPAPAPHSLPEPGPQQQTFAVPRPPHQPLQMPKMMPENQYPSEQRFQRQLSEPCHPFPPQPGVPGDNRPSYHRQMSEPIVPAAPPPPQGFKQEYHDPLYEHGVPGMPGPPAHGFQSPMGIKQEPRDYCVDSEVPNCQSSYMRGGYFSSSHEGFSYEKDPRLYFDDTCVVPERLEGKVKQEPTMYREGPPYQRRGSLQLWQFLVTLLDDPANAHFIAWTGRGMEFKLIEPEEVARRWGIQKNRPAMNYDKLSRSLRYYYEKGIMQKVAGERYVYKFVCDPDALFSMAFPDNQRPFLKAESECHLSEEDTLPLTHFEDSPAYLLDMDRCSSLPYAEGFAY
# In short: as §1
# [3] = target: HSF1 (Homo sapiens, UniProt Q00613 1-529); details: protein: recombinant; tags: N-terminal GST; chain copies: 3; dsDNA, one strand shown
# Chain of HSF1 (Q00613 whole entry): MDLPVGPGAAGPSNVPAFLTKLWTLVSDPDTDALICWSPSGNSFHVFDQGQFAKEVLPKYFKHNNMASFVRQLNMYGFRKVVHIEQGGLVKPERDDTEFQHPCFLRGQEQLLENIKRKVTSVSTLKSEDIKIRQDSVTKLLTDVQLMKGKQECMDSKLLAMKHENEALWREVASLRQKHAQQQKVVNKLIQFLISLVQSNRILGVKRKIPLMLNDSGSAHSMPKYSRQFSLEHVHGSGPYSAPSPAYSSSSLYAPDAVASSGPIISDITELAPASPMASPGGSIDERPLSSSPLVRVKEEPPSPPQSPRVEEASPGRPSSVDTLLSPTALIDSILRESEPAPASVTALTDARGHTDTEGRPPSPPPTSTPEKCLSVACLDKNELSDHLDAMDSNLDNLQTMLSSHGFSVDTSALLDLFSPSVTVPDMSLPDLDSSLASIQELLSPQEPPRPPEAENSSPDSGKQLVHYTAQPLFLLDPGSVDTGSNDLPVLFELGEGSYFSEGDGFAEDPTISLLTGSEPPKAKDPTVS
# In short: as §1
# [4] = target: T2, SPIC (Homo sapiens, UniProt Q8N5J4 1-248); details: protein: recombinant; tags: N-terminal GST; dsDNA, one strand shown
# T2 sequence: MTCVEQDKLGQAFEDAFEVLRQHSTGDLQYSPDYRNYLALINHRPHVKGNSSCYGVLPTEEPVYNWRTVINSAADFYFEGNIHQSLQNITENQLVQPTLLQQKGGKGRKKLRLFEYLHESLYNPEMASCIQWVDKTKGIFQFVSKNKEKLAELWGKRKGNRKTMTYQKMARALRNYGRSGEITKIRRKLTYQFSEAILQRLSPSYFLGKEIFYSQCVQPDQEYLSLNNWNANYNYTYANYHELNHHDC
# In short: as §1
# [5] = target: ELF4 (Homo sapiens, UniProt Q99607 1-663); details: protein: recombinant; tags: N-terminal GST; dsDNA, one strand shown
# Chain of ELF4 (Q99607 whole entry): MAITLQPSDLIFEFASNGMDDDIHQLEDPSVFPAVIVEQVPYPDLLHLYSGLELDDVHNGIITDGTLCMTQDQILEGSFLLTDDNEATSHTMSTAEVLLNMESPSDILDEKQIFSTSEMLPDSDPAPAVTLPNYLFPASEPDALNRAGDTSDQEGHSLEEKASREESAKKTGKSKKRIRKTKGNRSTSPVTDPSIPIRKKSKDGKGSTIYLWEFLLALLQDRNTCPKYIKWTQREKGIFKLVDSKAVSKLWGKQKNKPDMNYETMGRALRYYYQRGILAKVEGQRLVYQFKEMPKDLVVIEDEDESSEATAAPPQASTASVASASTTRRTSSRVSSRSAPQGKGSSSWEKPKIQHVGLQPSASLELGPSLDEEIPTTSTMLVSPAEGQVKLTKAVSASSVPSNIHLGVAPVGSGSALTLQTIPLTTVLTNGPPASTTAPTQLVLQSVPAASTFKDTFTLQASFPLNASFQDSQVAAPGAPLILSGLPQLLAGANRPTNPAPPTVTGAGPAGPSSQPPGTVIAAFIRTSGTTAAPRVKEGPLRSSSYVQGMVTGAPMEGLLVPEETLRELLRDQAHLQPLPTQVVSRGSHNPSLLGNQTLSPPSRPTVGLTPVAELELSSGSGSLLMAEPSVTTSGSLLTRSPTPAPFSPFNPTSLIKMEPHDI
# In short: as §1
# [6] = target: T3, ELK4 (Homo sapiens, UniProt P28324-2 1-405); details: protein: recombinant; tags: N-terminal GST; dsDNA, one strand shown
# T3 sequence: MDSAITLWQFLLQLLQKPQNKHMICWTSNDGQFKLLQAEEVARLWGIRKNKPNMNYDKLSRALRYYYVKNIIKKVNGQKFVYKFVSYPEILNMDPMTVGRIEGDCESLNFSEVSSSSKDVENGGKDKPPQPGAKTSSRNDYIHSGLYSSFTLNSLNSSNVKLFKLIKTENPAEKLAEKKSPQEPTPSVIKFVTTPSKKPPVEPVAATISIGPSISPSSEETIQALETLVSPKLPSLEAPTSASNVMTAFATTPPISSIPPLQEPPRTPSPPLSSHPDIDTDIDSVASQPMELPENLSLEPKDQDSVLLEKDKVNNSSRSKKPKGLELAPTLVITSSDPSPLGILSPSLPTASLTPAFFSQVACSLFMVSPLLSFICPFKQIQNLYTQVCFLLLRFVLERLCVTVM
# In short: as §1
# [7] = target: T4, ETV2 (Homo sapiens, UniProt O00321 1-342); details: protein: recombinant; tags: N-terminal GST; dsDNA, one strand shown
# T4 sequence: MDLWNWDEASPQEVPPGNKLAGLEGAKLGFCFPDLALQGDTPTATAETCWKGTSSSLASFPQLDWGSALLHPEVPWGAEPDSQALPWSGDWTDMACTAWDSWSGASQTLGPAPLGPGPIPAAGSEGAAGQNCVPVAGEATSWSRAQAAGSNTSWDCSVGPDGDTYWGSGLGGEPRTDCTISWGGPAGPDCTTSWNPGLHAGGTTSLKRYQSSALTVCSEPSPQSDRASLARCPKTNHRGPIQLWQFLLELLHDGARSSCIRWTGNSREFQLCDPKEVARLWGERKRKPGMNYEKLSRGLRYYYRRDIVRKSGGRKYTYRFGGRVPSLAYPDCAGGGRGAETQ
# In short: as §1
# [8] = target: T5, ELF3 (Homo sapiens, UniProt P78545 1-371); details: protein: recombinant; tags: N-terminal GST; dsDNA, one strand shown
# T5 sequence: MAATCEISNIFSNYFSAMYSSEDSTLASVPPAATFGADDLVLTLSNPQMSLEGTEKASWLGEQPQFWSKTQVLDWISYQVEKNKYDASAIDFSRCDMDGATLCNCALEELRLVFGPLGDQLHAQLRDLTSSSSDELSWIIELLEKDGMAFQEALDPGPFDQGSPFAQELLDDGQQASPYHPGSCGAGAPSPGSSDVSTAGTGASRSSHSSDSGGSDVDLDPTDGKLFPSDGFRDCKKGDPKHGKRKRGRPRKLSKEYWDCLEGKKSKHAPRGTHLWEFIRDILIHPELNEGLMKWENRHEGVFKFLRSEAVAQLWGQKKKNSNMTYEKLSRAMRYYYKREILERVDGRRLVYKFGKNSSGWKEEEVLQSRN
# In short: as §1
# [9] = target: CRX (Homo sapiens, UniProt O43186 1-299); details: protein: recombinant; tags: N-terminal GST; dsDNA, one strand shown
# Chain of CRX (O43186 whole entry): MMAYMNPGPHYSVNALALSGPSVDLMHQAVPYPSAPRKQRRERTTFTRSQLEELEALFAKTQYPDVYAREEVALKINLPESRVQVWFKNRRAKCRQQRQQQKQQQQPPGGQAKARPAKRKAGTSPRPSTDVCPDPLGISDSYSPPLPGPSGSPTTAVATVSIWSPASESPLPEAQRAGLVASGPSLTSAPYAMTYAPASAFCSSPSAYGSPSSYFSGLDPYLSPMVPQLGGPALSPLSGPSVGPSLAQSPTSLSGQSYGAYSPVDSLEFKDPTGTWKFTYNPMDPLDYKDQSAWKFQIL
# In short: as §1
# [10] = target: ETV1 (Homo sapiens, UniProt P50549 1-477); details: protein: recombinant; tags: N-terminal GST; dsDNA, one strand shown
# Chain of ETV1 (P50549 whole entry): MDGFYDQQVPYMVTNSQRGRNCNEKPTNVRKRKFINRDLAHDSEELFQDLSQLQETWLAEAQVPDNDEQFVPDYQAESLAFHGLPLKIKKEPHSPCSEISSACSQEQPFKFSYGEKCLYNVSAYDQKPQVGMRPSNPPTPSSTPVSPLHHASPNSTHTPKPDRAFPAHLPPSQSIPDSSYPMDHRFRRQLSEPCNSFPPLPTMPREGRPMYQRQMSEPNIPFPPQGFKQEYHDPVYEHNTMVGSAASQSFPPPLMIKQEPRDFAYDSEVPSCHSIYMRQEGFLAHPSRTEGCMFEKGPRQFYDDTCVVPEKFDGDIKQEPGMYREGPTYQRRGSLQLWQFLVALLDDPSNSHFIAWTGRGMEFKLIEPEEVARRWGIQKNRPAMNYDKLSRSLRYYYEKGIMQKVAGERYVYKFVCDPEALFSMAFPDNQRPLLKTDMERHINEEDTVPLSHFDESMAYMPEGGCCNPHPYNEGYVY
# In short: as §1
sequence,measurement,setting,value
GTATAT,binding signal,[1],"1.06 fold enrichment (6-mer frequency, TF over GST control)"
same,binding signal,[2],"1.19 fold enrichment (6-mer frequency, TF over GST control)"
same,binding signal,[3],"1.04 fold enrichment (6-mer frequency, TF over GST control)"
same,binding signal,[4],"1.18 fold enrichment (6-mer frequency, TF over GST control)"
same,binding signal,[5],"1.17 fold enrichment (6-mer frequency, TF over GST control)"
same,binding signal,[6],"1.21 fold enrichment (6-mer frequency, TF over GST control)"
same,binding signal,[7],"1.12 fold enrichment (6-mer frequency, TF over GST control)"
same,binding signal,[8],"1.02 fold enrichment (6-mer frequency, TF over GST control)"
same,binding signal,[9],"1.07 fold enrichment (6-mer frequency, TF over GST control)"
same,binding signal,[10],"1.18 fold enrichment (6-mer frequency, TF over GST control)"
